# Source: PubChem BioAssay AID1347423 (Functional Genomics Laboratory (NCATS/FGL), 2020)
# About 210 (0.4%) of roughly 52,000 sequences were called active. The entries come from a sample that favours actives as a whole. A number with no mark means an inactive call.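 How the source made its calls: active means gene whose silencing raises cell survival under the drug, median off-target-corrected z-score across its silencing RNAs 2 or more; inactive means the rest.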
# Assay: Resistance to Poly (ADP-Ribose) Polymerase inhibitor: Gene Identification via Genome-wide siRNA Screen
# Conditions: mouse BRCA2 R2336H ES cells, olaparib, CellTiter-Glo viability; hits give high values
# Description: The role of Poly (ADP-Ribose) Polymerase (PARP) proteins in DNA repair has been elegantly utilized for the synthetic lethality-based treatment of BRCA-deficient tumors by PARP inhibitors. PARP inhibitors are now being used for treatment of BRCA-deficient breast and ovarian cancers. […] While several mechanisms of drug resistance have been identified, majority of these tumors develop drug resistance due to unknown causes. To identified novel regulators of chemo-resistance in BRCA2-mutated cells, we performed a genome wide siRNA library screen. We have found ES cells expressing a hypomorphic allele of BRCA2 to be hypersensitive to PAPP inhibitors (such as olaparib). We used ES cells expressing a mutant allele of BRCA2 that has a single amino acid substitution at position 2336 (arginine to histidine, R2336H). The screen was conducted using an Ambion (Thermo) Silencer Mouse Genome siRNA collection. The library targets 17,575 mouse genes with 3 siRNAs per gene. TET2 (E130014J05Rik) was identified as a top candidate.
# Transfections were performed in 384 well plates (Corning 3707). Plates were coated with 0.1% gelatin in H2O overnight at ambient temperature. Gelatin solution was aspirated (BioTek EL406) and siRNAs were printed using a Bravo VPrep liquid handler integrated within a BioCel automation platform (Agilent). Cell viability was measured using CellTiter Glo (Promega). For transfections, […] of serum free media containing Lipofectamine RNAiMax […] was added to wells containing siRNA (0.8pmol). Lipid and siRNA were allowed to complex for 45 min at ambient temperature before addition of 1000 cells in DMEM, 30% FBS to yield final transfection mixtures containing 20 nM siRNA in DMEM, 15% FBS. PARPi (olaparib, AZD2281) was added 48 h post-transfection (500 nM) and viability (CellTiter Glo, Promega) was assayed 72 h later on a PerkinElmer Envision 2104 Multilabel plate reader. Ambion Silencer Select Negative Control #2 was incorporated on all screening plates (16 wells) and the median negative control value on each plate was used for normalization. An siRNA targeting Trp53 was used as a positive control. This control yielded a median protective effect of ~1.9 fold versus negative control throughout the screen. The median absolute deviation (MAD) based z-score was calculated for each siRNA. Genes were then ranked by taking the median value for all siRNAs tested against a given gene. Scores were also adjusted for seed-based off-target effects to help deprioritize likely false positives.
row,Sequence,z-score
1,GGAGAACACUUUAAUGCUGTT against 9230106D23Rik,0.667
2,CGAAAAUCAAGGGAGCUCATT against Rnf19,-0.128
3,CCUUGGGACUGACUGUAAGTT against A230072I16Rik,2.25
4,UUCUGUGCAUCCUGUCCUATT against Kcnk15,-0.484 (active)
5,GGAUAUCAAAGACAAAGCATT against 3100002B05Rik,0.612
6,GGAAAUAAGACUCAGGUCATT against Gtf2a1,-1.44
7,GGAACUGAUAACCAGCCAGTT against 1700029B21Rik,-0.44
8,GGUUUCCAUGGUAACGUGGTT against Tns,1.17
9,GGCAAAAAAAACUGCUAUATT against Gpr128,0.0555 (active)
10,GGAGGUCCAGCUGUUCAUGTT against Kcnn4,2.89
11,CCCUCGAUCCUUUUCACCUTT against Gja4,1.09
12,CCAGAGUAAGAGUAAAAGCTT against Mamdc2,1.32
13,CCCUGUACACACCUAAAAATT against D10Ertd438e,1.39
14,GGUUGCACUUUUUCAUAGUTT against Bcl2l2,2.83 (active)
15,CCUCAGAUUUCAACCAUAGTT against 2700087I09Rik,1.64
16,GCUUACAUCCAAGCCGUCUTT against 4931440B09Rik,1.71
17,GGGAGAGUCAAAAAAAGAUTT against Khdrbs1,2.83 (active)
18,CCUGGUAACAGUCAUAAAUTT against Lhfpl2,-0.196
19,GGCAGAAGCAAUGAACUAUTT against Npm1,3.59 (active)
20,CCAAGCAACACCACUCAUCTT against Centb2,-0.144
21,GCAAGAGUCUGCUACGACATT against Opn1sw,0.0796
22,GCGAACGAAGCAUAAAUGGTT against Mettl1,-0.126
23,CGAUAAUUUGGCUAAGUAUTT against Pip5k3,0.0345
24,GGUUUUUGAGCCAUAUCCATT against 4632404H22Rik,0.625
25,GCCCAUUAUUUUCGGACUGTT against Olfr845,-2.22
26,GCCCGGUAAAGGUAUCCAUTT against Trp53bp1,1.78 (active)
27,GCCCAUAACAAAACAUCUATT against Mcpt5,1.1
28,GGCAACUUUGUUAUAUACATT against Sh2bp1,-0.76
29,GGGAGAGGCACAAAGCAUATT against Ubxd3,1.27
30,GGAGAGUACUAAAUUUAAGTT against 4833418A01Rik,0.0243
